Shown are actives, neighbours in structure and some others; about 3.5% of the full set was active somewhere.
FBPA Giardia inh – qHTS Assay for Inhibitors of Fructose-1,6-bisphosphate Aldolase from Giardia Lamblia | A8B2U2 | purified Giardia FBPA | Potency, µM (top dose mostly 59.6 µM), most hits filed as inhibitors | hit rate 0.71% among 290,000; also: nearly all actives have a fitted effect of over 55% in size
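40 nM FBPA preincubated 10 min at RT with compound (up to 57.5 uM final), then substrate plus GAPDH/TPI/NAD/arsenate coupling and diaphorase/resazurin added. Fluorescence read after 20 min at RT, 525/598 nm.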
NS1 inh – qHTS Assay for Inhibitors of Influenza NS1 Protein Function; Potency, µM (titrated, usually from 46.1 µM); hit rate 0.4% among 270,000; calls by dose curve; also: actives are rising curves; nearly all actives have a fitted effect of over 50% in size
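In this qHTS, NS1 from influenza A is expressed in budding yeast, where it slows growth. Cells are switched from glucose to 2% galactose medium (pH 6.0, -URA), treated with compound, and growth recovery is read at OD600.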
Tb PYK inh – qHTS of Trypanosoma Brucei Inhibitors; pyruvate kinase (Trypanosoma brucei), Q57TT1; TbPYK enzyme, Kinase-Glo Plus ATP luminescence, 45 min; Potency, µM (doses to about 76.8 µM), most hits filed as inhibitors; hit rate 0.12% among 410,000; AID 624173, 2012; also: nearly all actives have a fitted effect of over 50% in size
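Screened from lowest to highest concentration, compounds were pinned into TbPYK/substrate mixtures, and ADP (130 uM final) was added. Plates sat at room temperature for 45 min prior to Kinase-Glo Plus detection by luminescence.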
LmPK inh – qHTS Assay for Inhibitors of Leishmania Mexicana Pyruvate Kinase (LmPK) | Q27686 | hit rate 0.37% among 290,000 | purified LmPK, Kinase-Glo ATP luminescence, 1 h | Potency, µM (titrated, usually from 57.5 µM), usual class: inhibitors
Target sequence (Q27686 whole entry, looked up): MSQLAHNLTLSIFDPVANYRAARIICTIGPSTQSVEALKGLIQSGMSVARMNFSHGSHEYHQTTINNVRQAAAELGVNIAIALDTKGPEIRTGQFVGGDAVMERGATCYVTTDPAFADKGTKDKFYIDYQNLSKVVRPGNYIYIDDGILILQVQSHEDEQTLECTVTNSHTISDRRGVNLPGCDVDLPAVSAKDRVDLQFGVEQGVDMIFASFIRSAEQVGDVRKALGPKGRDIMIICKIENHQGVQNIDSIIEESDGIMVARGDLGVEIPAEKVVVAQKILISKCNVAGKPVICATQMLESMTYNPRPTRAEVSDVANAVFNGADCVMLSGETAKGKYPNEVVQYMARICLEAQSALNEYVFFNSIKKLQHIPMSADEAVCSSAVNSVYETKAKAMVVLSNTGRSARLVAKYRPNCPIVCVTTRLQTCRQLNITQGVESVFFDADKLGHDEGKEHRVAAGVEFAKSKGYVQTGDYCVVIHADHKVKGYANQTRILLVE
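In 50 mM imidazole pH 7.2 with 7 mM MgCl2, LmPK (0.1 nM) turned over PEP (0.5 mM) and ADP (0.1 mM) for 1 h at room temperature. Luciferase read-out of ATP.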
RE007 growth inh – qHTS Assay for Inhibitors of the HIV-1 protein Vpr; S. pombe RE007 Vpr strain, BacTiter-Glo ATP luminescence, 24 h; Potency, µM (titrated, usually from 92.2 µM), hits mostly inhibitors; hit rate 0.21% among 360,000; active = well fitted falling curve with a large enough effect; inconclusive = small, poorly fitted or top-dose-only effect; inactive = no such curve, though single readings can be large or run the other way; also: nearly all actives have a fitted effect of over 50% in size
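Fission yeast RE007 carrying one integrated HIV-1 vpr copy, seeded at OD 0.01 in PMG+AL medium with 23 nL pinned compound. Grown 24 h at 30 degrees; viability read by BacTiter-Glo luminescence after 5 min.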
Sm TGR block – qHTS Assay for the Inhibitors of Schistosoma Mansoni Peroxiredoxins; purified TGR, DTNB reduction, TNB absorbance 405 nm; Potency, µM (doses to about 114 µM), most hits filed as inhibitors; hit rate 3% among 360,000; AID 485364, 2010; also: nearly all actives have a fitted effect of over 60% in size
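First, TGR (20 nM dispensed) and NADPH were mixed with compound. Second, a 15 min room-temperature incubation followed. Third, further NADPH and then DTNB were added to start the reaction. Finally, TNB absorbance was monitored kinetically.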
Numbers stand for hits. Unless noted, calls follow the shape of the dose curve; as a rule, active = well fitted curve in the direction sought with a large enough effect; inconclusive = small, poorly fitted or top-dose-only effect, or another doubt; inactive = no such curve, though single readings can be large; an effect the other way counts as inactive or inconclusive.

For COC(=O)c1c(NC(C)=O)c2c3c(sc2n1Cc1cc(C)ccc1C)CCCC3 the results were Tb PYK inh inactive and Sm TGR block inactive.
For CCCCNC(=O)CSc1nc2nc(C)c(Cc3c(F)cccc3Cl)c(C)n2n1 the results were Tb PYK inh inactive and Sm TGR block inactive.
Clc1ccc(CCNc2ncnc3c2c(-c2ccccc2)cn3-c2ccccc2)cc1 was read as Tb PYK inh inactive and Sm TGR block inactive.
For Cc1ccc(-c2cn3cccc(C)c3n2)cc1 the results were FBPA Giardia inh inactive, NS1 inh inactive, Tb PYK inh inactive, LmPK inh 25µM, RE007 growth inh inactive and Sm TGR block inactive.
For CCOc1ccc(C2C(C(=O)c3ccco3)=C(O)C(=O)N2CCN2CCOCC2)cc1OCC (stereo not given) the results were FBPA Giardia inh inactive, NS1 inh inactive, Tb PYK inh inactive, LmPK inh inactive, RE007 growth inh inactive and Sm TGR block inconclusive.
For Cc1csc(NC(=O)c2ccc3ccccc3n2)n1 the results were FBPA Giardia inh inactive, NS1 inh inactive, Tb PYK inh inactive, LmPK inh inactive, RE007 growth inh inactive and Sm TGR block inactive.
CC1(C)CC(=O)C(C=NCCN2CCN(C(=O)CC3CCCC3)CC2)=C(O)C1 was read as FBPA Giardia inh inactive, NS1 inh inactive, Tb PYK inh inactive, LmPK inh inactive, RE007 growth inh inactive and Sm TGR block inactive.
`Cc1cccc(C2C=C(c3ccc(C)c(C)c3)Nc3nnnn32)c1` (stereo not given) gave Tb PYK inh inactive and Sm TGR block 39.8µM.
For COc1ccc(-c2cn3nc(SCC(=O)Nc4ccc(C)c(Cl)c4)ccc3n2)cc1 the results were Tb PYK inh inactive and Sm TGR block inactive.
For COc1cc(/C=C2\C(=O)NC(=O)N(c3ccccc3)C2=O)cc(OC)c1O the results were FBPA Giardia inh 10µM, NS1 inh inactive, Tb PYK inh inconclusive, LmPK inh inactive, RE007 growth inh inactive and Sm TGR block inactive.

Screening data: PubChem BioAssay, National Center for Advancing Translational Sciences (NCATS)
